Measurements as given in PubChem BioAssay (Tox21).
Records with an inconclusive call do not appear. Where a call stands in place of a potency, no number is given. A number with no mark means an inactive call. Calls of active or inactive are those of the source. Calls follow the shape of the dose curve; as a rule, active = well fitted curve in the direction sought with a large enough effect in the repeat runs; inconclusive = weak or mixed curves; inactive = no such curve, though single readings can be large; an effect the other way counts as inactive or inconclusive.

Legend:
[1] = qHTS RealTime-Glo MT Cell Viability Assay in HEK293 cells - 16 hour (AID 1224872); also: nearly all actives have a fitted effect of over 50% in size; also: potency is read from the fitted curve at half-maximal effect
Method in brief: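 Cells + reagent dispensed (600 cells/well, HEK293) → 5 h at 37 C/5% CO2 → 23 nL compound in DMSO pinned → 40 h at 37 C → luminescence read at 0, 8, 16, 24, 32, 40 h.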

[2] = qHTS RealTime-Glo MT Cell Viability Assay in HepG2 cells - 8 hour (AID 1224873); also: nearly all actives have a fitted effect of over 55% in size
Method in brief: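 HepG2 cells mixed with RealTime-Glo MT reagents (NanoLuc plus cell-permeant prosubstrate) were seeded at 600 cells/well, incubated 5 h at 37 C/5% CO2, then pinned with compounds in DMSO; nonlytic luminescence tracked viability during 40 h treatment.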

[3] = qHTS RealTime-Glo MT Cell Viability Assay in HEK293 cells - 40 hour (AID 1224874); details: RealTime-Glo luminescence; max response: stronger effect = lower value; also: nearly all actives have a fitted effect of over 50% in size; also: potency is read from the fitted curve at half-maximal effect
Method in brief: (§1)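 qHTS format; HEK293 cells with NanoLuc/prosubstrate reagent, 37 C/5% CO2 for 5 h pre-dosing; compounds 23 nL in DMSO; luminescence at each time point reflects viable cells.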

[4] = A CellTox Green Cytotoxicity Assay to monitor cytotoxicity in HEK293 cells - 24 hour (AID 1224875); also: series mostly up to about 77 µM; nearly all actives have a fitted effect of over 45% in size
Method in brief: (§2)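 Each value comes from one timepoint of a single continuous run in which HEK293 cells with CellTox Green were exposed to compound for up to 40 h at 37 C, dye fluorescence rising with cell death.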

[5] = A CellTox Green Cytotoxicity Assay to monitor cytotoxicity in HepG2 cells - 16 hour (AID 1224876); also: nearly all actives have a fitted effect of over 45% in size
Method in brief: (§3)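 Continuous culture of HepG2 cells with a membrane-impermeant DNA dye; rising fluorescence marks dead cells. Compound exposure lasted up to 40 h at 37 C, with reads every 8 h from 0 h.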

[6] = qHTS RealTime-Glo MT Cell Viability Assay in HepG2 cells - 32 hour (AID 1224877); also: nearly all actives have a fitted effect of over 55% in size
Method in brief: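 Real-time, nonlytic viability: 600 HepG2 cells/well mixed with NanoLuc enzyme plus prosubstrate; 5 h settle, compound (DMSO) added by pintool; luminescence monitored over 40 h at 37 C.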

[7] = A CellTox Green Cytotoxicity Assay to monitor cytotoxicity in HepG2 cells - 40 hour (AID 1224879); also: nearly all actives have a fitted effect of over 40% in size; also: potency is read from the fitted curve at half-maximal effect
Method in brief: as §3

[8] = A CellTox Green Cytotoxicity Assay to monitor cytotoxicity in HEK293 cells - 32 hour (AID 1224881); also: nearly all actives have a fitted effect of over 40% in size
Method in brief: as §2

[9] = A CellTox Green Cytotoxicity Assay to monitor cytotoxicity in HepG2 cells - 24 hour (AID 1224878); also: nearly all actives have a fitted effect of over 45% in size
Method in brief: as §3

[10] = qHTS RealTime-Glo MT Cell Viability Assay in HEK293 cells - 0 hour (AID 1224880); also: top concentration of the series differs between compounds; nearly all actives have a fitted effect of over 45% in size
Method in brief: as §1

SMILES | Potency [1] | Potency [2] | max response [3] | Potency [4] | Potency [5] | Potency [6] | Potency [7] | Potency [8] | Potency [9] | Potency [10] | Potency [3]
COCC(C)OC(C)=O (centres undefined) | inactive | inactive | 8.38% | inactive | inactive | inactive | inactive | inactive |  |  | 
CCOc1ccc(N=Nc2ccc(/C=C/c3ccc(N=Nc4ccc(OCC)cc4)cc3S(=O)(=O)O)c(S(=O)(=O)O)c2)cc1 | inactive | inactive | -1.09% | inactive | inactive |  | inactive |  | inactive | inactive | 
COc1cc(C(=O)OCCCN2CCCN(CCCOC(=O)c3cc(OC)c(OC)c(OC)c3)CC2)cc(OC)c1OC | 5.35 µM (active) | inactive |  |  | inactive | inactive | 23.9 µM (active) |  |  | inactive | 9.52 µM (active)
C[Si](C)(CCCN)O[Si](C)(C)CCCN | inactive | inactive | -16% |  | inactive | inactive | inactive |  | inactive | inactive | 
CCCCO | inactive | inactive | 1.62% |  | inactive | inactive | inactive |  | inactive | inactive | 
CCCCC | inactive | inactive | 0.575% |  | inactive | inactive | inactive |  | inactive | inactive | 
O=C1c2ccccc2S(=O)(=O)N1CCCCN1CCN(c2ncccn2)CC1 | inactive | inactive | -0.801% |  | inactive | inactive | inactive | inactive | inactive | inactive | 
O=C1OC(=O)C2C3C=CC(C3)C12 (centres undefined) | inactive | inactive |  | inactive | inactive | inactive | inactive | inactive | inactive |  | 
O=C(O)c1ccccc1Cl | inactive | inactive |  | inactive | inactive | inactive | inactive | inactive | inactive | inactive | 
COc1cccc(N(C)C(=S)Oc2ccc3c(c2)CCCC3)n1 | inactive | inactive |  | inactive | inactive | inactive | inactive | inactive | inactive |  | 
O=P(O)(OCc1ccccc1)OCc1ccccc1 | inactive | inactive |  | inactive | inactive | inactive | inactive | inactive | inactive | inactive | 
CCCCC/C=C\C/C=C\CCCCCCCC(=O)NC(C)c1ccccc1 (centres undefined) | inactive | inactive |  | inactive | inactive | inactive | inactive | inactive | inactive | inactive | 
O=C(O)C1(C(=O)Nc2ccc(Cl)cc2Cl)CC1 | inactive | inactive |  | inactive | inactive | inactive | inactive | inactive | inactive | inactive | 
CC(=O)[O][Al] | inactive | inactive |  | inactive | inactive | inactive | inactive | inactive | inactive |  | 
O=C(Nc1ccccc1)c1ccccc1O | inactive | inactive |  | inactive | inactive |  |  | inactive | inactive | inactive | 
CC(C)OC(=O)C(C)N(C(=O)c1ccccc1)c1ccc(F)c(Cl)c1 (centres undefined) | inactive | inactive |  | inactive | inactive | inactive | inactive |  | inactive | inactive | 
OCCN1CCN(CCCN2c3ccccc3C=Cc3ccccc32)CC1 | inactive | inactive |  | inactive | inactive | inactive | inactive | inactive | inactive | inactive | 
CCN(CC)CCOC(=O)C(Cc1cccc2ccccc12)CC1CCCO1 (centres undefined) | inactive | inactive |  | inactive |  | inactive | inactive |  | inactive |  | 
CN(C)CCN(Cc1ccccc1)c1ccccn1 | inactive | inactive |  | inactive | inactive | inactive | inactive | inactive |  |  | 
CC[N+]1(CC)CCC(=C(c2ccccc2)c2ccccc2)C1C (centres undefined) | inactive | inactive |  | inactive | inactive | inactive | inactive | inactive | inactive | inactive | 
C=C1C(=C/C=C2\CCC[C@]3(C)[C@@H]([C@H](C)/C=C/[C@@H](O)C4CC4)CC[C@@H]23)C[C@@H](O)C[C@@H]1O | 19 µM (active) | inactive |  | inactive | inactive | inactive | inactive | inactive | inactive | inactive | 
O=C(O)C1(C(=O)O)CCC1.[NH2-].[NH2-].[Pt+2] | inactive | inactive |  | inactive | inactive | inactive | inactive | inactive |  | inactive | 
